For 40 molecules, outcome and AC50 results are on record in PubChem BioAssay (EPA / NIEHS).

The AC50 is the midpoint of the concentration-response curve, whichever way the signal moves.

Results filed as inconclusive are left out. Calls of active or inactive are those of the source. The calls were made as follows: active = hit-call score of the fitted dose curve at least 0.9, where 1 is the maximum; inconclusive = response in the unintended direction; inactive = score below 0.9.

The assay in a line: Tanguay_ZF_120hpf_PIG_legacy: (Legacy) Oregon State University Tanguay Lab 120 Hour Post-fertilization zebrafish Assay for Pigmentation Malformation (AID 2283650).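 Also: dechorionated Tropical 5D zebrafish embryos exposed singly from 6 to 120 hpf.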 Here is the method: Tanguay_ZF_120hpf_legacy is a whole embryo, multiplexed endpoint assay using zebrafish larvae exposed for 120 hours post fertilization on a 96-well plate.Tanguay_ZF_120hpf_PIG_legacy is one of one assay component(s) measured or calculated from the Tanguay_ZF_120hpf_legacy assay. It is designed to make measurements of zebrafish development as detected with brightfield microscopy of developing zebrafish embryos.Data from the assay component Tanguay_ZF_120hpf_PIG_legacy was analyzed into 1 assay endpoints. This assay endpoint, Tanguay_ZF_120hpf_PIG_legacy, was analyzed in the positive analysis fitting direction relative to DMSO as the negative control and baseline of activity. Using a type of morphology reporter, gain-of-signal activity can be used to understand changes in developmentals as they relate to the whole embryo. To generalize the intended target to other relatable targets, this assay endpoint is annotated to the zebrafish development intended target family, where the subfamily is embryonic pigmentation.
Zebrafish husbandry: Tropical 5D wild-type adult zebrafish were housed in at an approximate density of 1000 per 100 gallon tank at the Sinnhuber Aquatic Research Laboratory, Oregon State University, Corvallis, OR. Each tank was kept at standard laboratory conditions of 28C on a 14-h light/10-h dark photoperiod in fish water consisting of reverse osmosis water supplemented with a commercially available salt (Instant Ocean). Spawning funnels were placed into the tanks the night prior, and embryos were collected and staged. To increase bioavailability, the chorion was enzymatically removed using pronase (63.6mg/ml, >/= 3.5U/mg, Sigma-Aldrich: P5147) at 4 hours post fertilization (hpf) using a custom automated dechorionator.Chemical exposures: Six hpf dechorionated embryos were placed 1 embryo per well in a 96-well plate prefilled with 90 ul of EM using automated embryo placement systems (AEPS). Ten microliters of each row of dilution plate 2 was added to 2 exposure plates. The final DMSO concentration used was 0.64% (vol/vol). Thirty-two embryos were also exposed to 5uM trimethyltin chloride (positive control). Plates were sealed to prevent evaporation and foil covered to reduce light exposure and kept in a 28C incubator. Embryos were statically exposed until 120 hpf. At 24 hpf, embryos were assessed for photomotor response using a custom photomotor response analysis tool (PRAT) and for developmental toxicity endpoints (MO24: mortality at 24 hpf, DP: developmental progression, SM: spontaneous movement, and NC: notochord distortion). At 120 hpf, locomotor activity was measured using Viewpoint Zebralab and assessed for 18 endpoints. Zebrafish acquisition and analysis program (ZAAP), a custom program designed to inventory, acquire, and manage zebrafish data, was used to collect developmental endpoints as either present or absent (i.e., binary responses were recorded). If mortality occurred for an embryo (at either 24 or 120 hpf), the non-mortality endpoints were not measured.
Consider `O=C1OC(c2ccc(O)cc2)(c2ccc(O)cc2)c2ccccc21`, for which the call was inactive.

Consider `O=C(NS(=O)(=O)/C=C/c1cccs1)c1ccc(F)cc1Br`, for which the molecule was classed as inactive.

Consider `CN(C)C(=O)NC1(c2ccccc2)CCN(CC[C@@]2(c3ccc(F)c(F)c3)CN(C(=O)c3ccccc3)CCO2)CC1`, for which the result was inactive.

Turning to `CC(C)COC(=O)CCCCC(=O)OCC(C)C`, the outcome was inactive.

`CN(C)CCCN(C)CCCN(C)C`: the outcome was inactive.

Consider `CC(COCC(C)OC(=O)c1ccccc1)OC(=O)c1ccccc1` (stereo not given), for which the call was inactive.

For `OCC(O)CO`, the molecule was called inactive.

On to `COc1ccc(OC(F)(F)F)cc1CN[C@H]1CCCN[C@H]1c1ccccc1`, for which the molecule was classed as inactive.

For the molecule `CC(=O)OCC(COC(C)=O)OC(C)=O`, the result was inactive.

As for `CCCCCCCCCCCCCCOS(=O)(=O)O`, the AC50 was 9.35 µM (active).

As for `N[C@@H](Cc1c[nH]c2ccccc12)C(=O)O`, the molecule was called inactive.

Turning to `CC(C)c1cccc(C(C)C)c1NC(=O)NS(=O)(=O)c1cc(C(C)(C)O)co1`, the result was inactive.

Take `CCCCC(CC)COC(=O)CCCCCCCC(=O)OCC(CC)CCCC` (stereo not given): the molecule was called inactive.

On to `NC=O`, for which the result was inactive.

Consider `Oc1ccc(O)cc1`, for which the call was inactive.

Take `CCOCCOCCO`: the outcome was inactive.

`c1ccc2occc2c1`: the result was inactive.

As to `CS(=O)(=O)c1ccc([C@@H](C[C@H]2CCC(=O)C2)C(=O)Nc2cnccn2)cc1Cl`, the call was inactive.

`Cn1cnc2c1c(=O)[nH]c(=O)n2C`: the call was inactive.

Turning to `CCc1nc(N)nc(N)c1-c1ccc(Cl)cc1`, the result was inactive.

`C#CC(O)C(CC)CCCC` (stereo not given): the outcome was inactive.

`O=C(Oc1ccccc1)c1cccc(C(=O)Oc2ccccc2)c1`: the molecule was classed as inactive.

For `CCCCc1nc2cccnc2n1Cc1ccc(-c2ccccc2-c2nnn[nH]2)cc1`, the result was inactive.

With `S=c1[nH]c2ccccc2s1`, the half-maximal activity concentration (AC50) is 39.6 µM (active).

Regarding `CCCCCCCCCCCCCCCCO`, the molecule was called inactive.

In the case of `O=C1NC(=O)C(c2ccccc2)(c2ccccc2)N1`, the molecule was classed as inactive.

On to `CC(N)=O`, for which the call was inactive.

Turning to `O=C1O[C@H]([C@H](O)CO)C(O)=C1O`, the molecule was called inactive.

As to `CCCCOC(=O)CCCCC(=O)OCCCC`, the call was inactive.

`O=C(O)CC(O)(CC(=O)O)C(=O)O`: the molecule was called inactive.

Take `COC(=O)CCC(=O)OC`: the call was inactive.

In the case of `CO[C@@H]1COCC[C@@H]1N[C@@H]1CC[C@@](C(=O)N2CCc3ncc(C(F)(F)F)cc3C2)(C(C)C)C1`, the outcome was inactive.

Take `O=C1c2c(O)cccc2Cc2cccc(O)c21`: the molecule was called inactive.

`CCCCCCC(C=O)=Cc1ccccc1`: the outcome was inactive.

For the molecule `CC(=O)O`, the outcome was inactive.

As for `O=C(O)c1[nH]n(-c2ccc(S(=O)(=O)O)cc2)c(=O)c1N=Nc1ccc(S(=O)(=O)O)cc1`, the molecule was classed as inactive.

As for `C=CCc1ccc(OC)c(OC)c1`, the molecule was classed as inactive.

As to `Cc1ccc(-c2cc(C(F)(F)F)nn2-c2ccc(S(N)(=O)=O)cc2)cc1`, the outcome was inactive.

For `O=Cc1ccccc1C=O`, the molecule was classed as inactive.

As to `O=C(O)CN(CC(=O)O)CC(=O)O`, the result was inactive.
